# Screening results: PubChem, National Center for Advancing Translational Sciences (NCATS)
# IMPase Li inh – IMPase inhibition in cells with lithium potentiation; CHO-M1 cells, IP1 TR-FRET (IP-One), carbachol + lithium; Potency, µM (top dose mostly 59.4 µM), without a hit: at the top dose activity, negative = IMPase inhibition, most hits filed as inhibitors; 210,000 compounds, 0.35% hits;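 further: IP1 builds up when IMPase is blocked and the TR-FRET signal falls; plate controls were basal vehicle for no effect and high inhibitor control for full effect; nearly all actives have a fitted effect of over 50% in size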
#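 Lithium-sensitised IP1 accumulation assay; M1-expressing CHO cells treated 30 min at 37C with compound. Competitive antibody detection by time-resolved FRET followed a 10 min room-temperature lysis step.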
# GoLoco inh red – RGS12 GoLoco-Gai1 interaction inhibition | P63096 | Gai1:RGS12 GoLoco peptide FP, rhodamine, 10 min | Potency, µM (titrated, usually from 61.6 µM), without a hit: at the highest dose activity, negative = inhibition, actives largely listed as inhibitors | 230,000 compounds, 0.44% hits; active means well fitted inhibition curve with a large enough effect, not every such curve was filed as active; inactive means no such curve, though single readings can be large or run the other way; further: nearly all actives have a fitted effect of over 30% in size
# Tb PFK block – inhibitors of T. brucei phosphofructokinase; O15648; T. brucei PFK, ADP-Glo luminescence; Potency, µM (doses to about 57.5 µM), for the others: at the highest dose activity, negative = inhibition, actives largely listed as inhibitors; 330,000 compounds, 0.17% hits; AID 485367;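 further: 0% = uninhibited 1x PFK enzyme wells and -100% = no-enzyme wells; nearly all actives have a fitted effect of over 60% in size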
#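 ADP-Glo luminescence quantified ADP after 45 min at room temperature, with 1.25 nM T. brucei PFK, 0.1 mM ATP and 0.5 mM fructose-6-phosphate in pH 8.0 TEA buffer. qHTS titrations up to 57 µM; curves classified by quality.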
# MBNL1 CUG block – MBNL1-poly(CUG) RNA binding inhibition. TR-FRET MBNL1-His/biotin-(CUG)12 binding, 665/545 ratio. Potency, µM (highest dose often 57.5 µM), inactives show at the top dose activity change, negative = inhibition, hits mostly inhibitors. 280,000 compounds, 0.036% hits. AID 2675; active means well fitted inhibition curve with a large enough effect in the signal ratio, with a control signal flat, not every such curve was filed as active; inconclusive means small, poorly fitted or top-dose-only effect, or effect the other way, or a change in a side signal; inactive means no such curve, though single readings can be large or run the other way; the % refers to the signal ratio
# Target sequence (Q9NR56 whole entry, looked up): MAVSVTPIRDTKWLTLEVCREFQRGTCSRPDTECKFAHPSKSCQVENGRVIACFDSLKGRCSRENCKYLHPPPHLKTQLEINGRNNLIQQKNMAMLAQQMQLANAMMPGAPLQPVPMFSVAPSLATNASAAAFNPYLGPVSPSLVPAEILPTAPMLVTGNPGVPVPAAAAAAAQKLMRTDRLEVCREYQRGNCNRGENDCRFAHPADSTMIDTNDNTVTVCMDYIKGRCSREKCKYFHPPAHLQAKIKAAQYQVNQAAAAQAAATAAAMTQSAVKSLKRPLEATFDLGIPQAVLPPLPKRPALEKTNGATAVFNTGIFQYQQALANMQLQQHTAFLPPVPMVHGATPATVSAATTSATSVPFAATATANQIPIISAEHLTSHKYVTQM
#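 TR-FRET between His-tagged MBNL1 and biotin-(CUG)12 RNA, detected with Tb anti-His antibody (0.055 ng/ul) and streptavidin-XL665 (5 nM), 60 min at room temperature. Compounds titrated 92 nM to 58 uM; 665/545 nm ratio normalized to buffer and complex controls.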
# NPSR antag – antagonists of human neuropeptide S receptor cAMP signaling | Potency, µM (highest dose often 38.3 µM), for the others: at the highest dose activity change, negative = inhibition, most hits filed as inhibitors | CHO-NPSR cells, cAMP TR-FRET, antagonist mode | 220,000 compounds, 1% hits; further: nearly all actives have a fitted effect of over 50% in size
# Starred values were filed as active, the others as inactive; ? = inconclusive; nt = no result given; [ ] = remark or other dose. Only a selection was taken, and hits are over-represented in it overall. Unless noted, the call rests on the fitted dose curve; in most records, active means well fitted curve in the direction sought with a large enough effect; inconclusive means small, poorly fitted or top-dose-only effect, or another doubt; inactive means no such curve, though single readings can be large; an effect the other way counts as inactive or inconclusive. Unless noted, on the % scale 0 is the no-effect control and ±100 the full control effect; potency means the concentration at half of the fitted maximal effect.
SMILES,IMPase Li inh,GoLoco inh red,Tb PFK block,MBNL1 CUG block,NPSR antag
COc1ccc(-c2nc3cnc(OCc4ccccc4)nc3n(CCC#N)c2=O)cc1,22.4µM*,-9.1%,nt,nt,nt
COc1ccccc1N1CCN(/N=C/c2cccc(O)c2)CC1,13.0%,15.6%,4.1%,7.2%,7.3%
COc1ccc(CNc2nc(-c3ccc(N(C)C)cc3)nc3ccccc23)c(OC)c1,-9.6%,8.91µM*,nt,nt,nt
Nc1ccc(C(=O)O)c(O)c1,9.1%,3.8%,0.7%,?,10.9%
CCOc1ccc(OCC)c(NC(=O)c2[nH]c(C)c(C(C)=O)c2C)c1,7.08µM*,-84.0%,0.8%,43.3%,10.8%[46.1 µM]
CCCCc1nc2c(c3c1C[C@H](C)OC3)CN(S(=O)(=O)c1ccc3c(c1)OCCN3C)CC2,-4.9%,3.1%[14.2 µM],nt,nt,nt
O=C(OCn1ncc(Cl)c(Cl)c1=O)c1ccccc1Cl,6.2%[38.3 µM],-6.4%,-1.3%,292.3%,5.01µM*
Cn1c(N2CCOCC2)c(/C=N/O)c2ccccc21,3.9%,22.2%,-0.1%,-2.6%,5.4%
O=C(C1=C(O)C(=O)N(c2nccs2)C1c1ccccc1)c1cc2ccccc2o1 (stereo not drawn),nt,20µM*,1.3%,nt,?
CC(C)Oc1cccc(-n2c(CCc3c[nH]c4ccc(Br)cc34)nc3ccccc3c2=O)c1,9.8%,-3.5%,nt,nt,nt
O=C1C(=O)c2ccccc2C(O)=C1c1ccccc1F,nt,-9.2%,4.8%,?,12.6µM*
Cn1c(N=Nc2ccc(N3CCOCC3)cc2)[n+](C)c2ccccc21,125.0%,71.8%,?,18.3%,7.94µM*
N#CC(C#N)=C1C=CC=CN1/C(=C\c1ccccc1)C(=O)c1cccs1,16.2%,2.2%,0.8%,?,?
Cc1cccc(NC(=O)CSc2nc(C)c(CC(=O)c3ccc(Br)cc3)c(C)c2C#N)c1C,?,0.7%,0.1%,3.3%,6.31µM*
CCN(CC)CCNC(=O)c1c(C)[nH]c(/C=C2\C(=O)Nc3ccc(F)cc32)c1C,nt,-6.4%,nt,nt,nt
Cc1cccc(CN2CCN(CC(=O)O)C2=O)c1,11.2µM*,-28.2%,1.5%,28.2%,-3.3%[46.1 µM]
COc1cccc2cc(C(=O)NCc3ccco3)c(=O)oc12,11.2µM*,0.4%,2.5%,?,6.9%
O=c1c2ccccc2oc2cc(-c3ccc(CN4CCOCC4)cc3)ccc12,nt,nt,7.7%,nt,nt
CCOC(=O)[C@H](CCc1ccccc1)N[C@@H](C)C(=O)N1[C@H](C(=O)O)C[C@H]2CCC[C@@H]21,-2.1%,8.91µM*,nt,nt,nt
CCOC(=O)c1c(C)n(-c2ccc(C)cc2)c2ccc(O)c(CN(C)C)c12,-0.9%,26.5%,0.5%,-3.6%,-52.6%
c1ccc2c(CC3NCCN3)cccc2c1,-6.8%,-4.6%[14.2 µM],nt,nt,nt
C[N+]1(C2CCC3CCCC2C3O)CCCC1 (stereo not drawn),-0.8%,2.82µM*,-2.5%,nt,17.0%
CCCN1C(=O)/C(=C\C=C2/C=CN(CC)c3ccccc32)SC1=S,98.0%,34.2%,-8.4%,?,2µM*
Cc1cc(O)c(-c2cc(C(=O)Nc3cccnc3)[nH]n2)cc1C,nt,12.4%,2.8%,nt,-10.8%
O=c1c2[nH]c3ccccc3c2ncn1CCCn1ccnc1,15.1%[38.3 µM],8.1%,-17.1%,-4.3%,-4.9%[46.1 µM]
SMILES,IMPase Li inh,GoLoco inh red,Tb PFK block,MBNL1 CUG block,NPSR antag
O=C(CN(c1cccc(Cl)c1)S(=O)(=O)c1ccc(Cl)cc1)NCc1ccccn1,nt,nt,0.2%,-4.0%,nt
Cc1cc2cc3c(cc2nc1SCC(=O)Nc1nc(C)c(C)s1)OCO3,8.91µM*,93.8%,-7.8%,13.5%,-3.1%[46.1 µM]
OCCN1CCN(C(c2cccs2)c2ccc3cccnc3c2O)CC1 (stereo not drawn),-2.6%[38.3 µM],-47.6%,1.5%,6.7%,10µM*
O=C(CCCCCn1c(=S)[nH]c2ccc(N3CCOCC3)cc2c1=O)NCc1ccc(Cl)cc1,11.2µM*,9.8%,-1.0%,19.7%,10µM*
CC1=C(C(=O)Nc2ccccc2)C(c2ccc(C)o2)n2c(s/c(=C\c3ccco3)c2=O)=N1 (stereo not drawn),30.4%[38.3 µM],73.2%,-1.7%,13.2%,12.6µM*
CN(C)c1ncc2nc(-c3ccc(F)cc3)c(=O)n(CCc3ccccc3)c2n1,10µM*,-1.2%,nt,nt,nt
NC(=O)c1ccsc1NC(=O)c1ccc(S(=O)(=O)N2CCCC2)cc1,5.9%,-8.6%,16.8%,2.0%,2µM*
C[N+](C)(C)CC/C=C1/c2ccccc2CSc2ccccc21,27.3%,2.24µM*,2.8%,-10.0%,8.8%[46.1 µM]
COC(=O)c1cccc(NC(=O)c2ccccc2)c1,nt,5.3%,-0.1%,-7.2%,-4.0%
